The values below come from PubChem BioAssay.

Activity calls are given as the source filed them.

The nature of assay [1]: E. coli DRC41 culture turbidity changes, primary screen, E. coli filamentation inducer project, strain DRC41, OD650, 48 h (AID 1152).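 Note: E. coli MC1000 strain DRC41 lacking acrAB efflux pump and sulA.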 The note with it: E. coli DRC41 (acrAB sulA), higher = more signal, called active from +8 up or from −8 down.
Assay [2] in a line: small-molecule binders of probe aLefty1, primary screen, biochemical, small-molecule microarray, 635/667 nm fluorescence (AID 1153).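 Note: score merges spot fluorescence with signal-to-noise ratio from the scanned slide images.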 The note with it: higher = more signal.
Assay [3] can be described thus: PSAC antagonists in infected red cells, primary screen, cell-based, P. falciparum Indochina, OD700, 1 h (AID 1154). The note with it: P. falciparum Indochina infected RBC osmotic lysis, higher = more signal, called active from +8 up or from −8 down.
Assay [4] can be described thus: PSAC antagonists in infected red cells, primary screen, cell-based, P. falciparum Indochina, OD700, 2 h (AID 1155).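 Note: lysis reports solute entry through the parasite surface anion channel PSAC; channel blockers reduce lysis of infected cells.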 The note with it: P. falciparum Indochina infected erythrocytes, osmotic lysis OD700; higher = more signal, called active from +8 up or from −8 down.
Assay [5] can be described thus: osmotic lysis modulators in infected erythrocytes, primary screen, PSAC antagonist project, cell-based, P. falciparum Indochina, OD700, 3 h (AID 1156). The note with it: higher = more signal, called active from +8 up or from −8 down.
Assay [6] can be described thus: PSAC antagonists in infected red cells, primary screen, cell-based, P. falciparum Indochina, OD700, 18 h (AID 1157). The note with it: P. falciparum Indochina infected erythrocytes, osmotic lysis OD700, 18 h; higher = more signal, called active from +8 up or from −8 down.
Assay [7] can be described thus: modulators of S6 phosphorylation in cells, primary screen, cell-based, A549, cytoblot, luminescence, serum-stimulated (AID 1158).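 Note: serum-stimulated A549 lung adenocarcinoma cells; signal is phosphorylated S6 detected by cytoblot immunostaining with HRP secondary.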 The note with it: A549 phospho-S6 cytoblot, 5 h, higher = more signal.
For assay [8], the target named is NADPH oxidase 2 (Homo sapiens) (UniProt P04839). Briefly: NOX2-dependent H2O2 signal modulators, primary screen, NOX inhibitor project, cell-based, HEK293-NOX2, PMA-stimulated, Amplex Red fluorescence (AID 1159). Note: test concentration not given here. The note with it: 45 min, higher = more signal, called active from +8 up or from −8 down.
Sequence of NADPH oxidase 2 (Homo sapiens) (P04839 whole entry, looked up): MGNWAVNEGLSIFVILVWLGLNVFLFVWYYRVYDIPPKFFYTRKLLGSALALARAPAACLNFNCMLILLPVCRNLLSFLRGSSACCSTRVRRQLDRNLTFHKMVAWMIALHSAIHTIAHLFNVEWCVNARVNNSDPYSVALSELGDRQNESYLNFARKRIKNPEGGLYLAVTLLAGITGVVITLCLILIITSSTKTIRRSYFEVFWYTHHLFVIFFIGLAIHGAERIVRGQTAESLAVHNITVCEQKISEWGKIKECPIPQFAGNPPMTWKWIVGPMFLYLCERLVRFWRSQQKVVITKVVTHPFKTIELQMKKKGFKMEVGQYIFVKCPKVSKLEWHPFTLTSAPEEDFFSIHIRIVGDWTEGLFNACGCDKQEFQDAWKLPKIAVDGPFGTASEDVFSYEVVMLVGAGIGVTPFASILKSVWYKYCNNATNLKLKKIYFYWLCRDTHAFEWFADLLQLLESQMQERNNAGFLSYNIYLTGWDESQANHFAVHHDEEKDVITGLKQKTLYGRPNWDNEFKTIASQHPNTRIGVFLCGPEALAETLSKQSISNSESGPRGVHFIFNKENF
For assay [9], the target named is NADPH oxidase 4 (Homo sapiens) (UniProt Q9NPH5). Briefly: NOX4-dependent H2O2 signal modulators, primary screen, NOX inhibitor project, cell-based, HEK293-NOX4, tetracycline-induced, Amplex Red fluorescence (AID 1160). The note with it: 45 min, higher = more signal, called active from +8 up or from −8 down.
Sequence of NADPH oxidase 4 (Homo sapiens) (Q9NPH5 whole entry, looked up): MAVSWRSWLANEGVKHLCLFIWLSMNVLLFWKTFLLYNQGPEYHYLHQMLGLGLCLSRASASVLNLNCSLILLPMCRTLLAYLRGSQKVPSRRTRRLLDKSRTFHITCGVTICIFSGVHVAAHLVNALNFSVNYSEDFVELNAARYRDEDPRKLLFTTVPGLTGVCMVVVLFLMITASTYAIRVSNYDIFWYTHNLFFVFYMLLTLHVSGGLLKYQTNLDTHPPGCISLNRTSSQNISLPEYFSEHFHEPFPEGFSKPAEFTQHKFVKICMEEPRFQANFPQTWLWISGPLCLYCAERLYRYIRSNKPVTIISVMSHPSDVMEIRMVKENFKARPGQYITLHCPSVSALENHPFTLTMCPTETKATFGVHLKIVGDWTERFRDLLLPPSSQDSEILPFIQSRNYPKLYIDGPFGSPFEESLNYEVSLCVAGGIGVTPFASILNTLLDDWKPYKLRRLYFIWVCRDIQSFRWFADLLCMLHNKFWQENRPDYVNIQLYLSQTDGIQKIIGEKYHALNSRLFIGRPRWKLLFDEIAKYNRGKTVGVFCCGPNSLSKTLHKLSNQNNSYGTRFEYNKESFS
The target of assay [10] is NADPH oxidase 5 (Homo sapiens) (UniProt Q96PH1). As to the kind of experiment: NOX5-dependent H2O2 signal modulators, primary screen, NOX inhibitor project, cell-based, HEK293-NOX5, Amplex Red fluorescence (AID 1161). The note with it: HEK293-NOX5, ionomycin, 45 min, higher = more signal.
Sequence of NADPH oxidase 5 (Homo sapiens) (Q96PH1 whole entry, looked up): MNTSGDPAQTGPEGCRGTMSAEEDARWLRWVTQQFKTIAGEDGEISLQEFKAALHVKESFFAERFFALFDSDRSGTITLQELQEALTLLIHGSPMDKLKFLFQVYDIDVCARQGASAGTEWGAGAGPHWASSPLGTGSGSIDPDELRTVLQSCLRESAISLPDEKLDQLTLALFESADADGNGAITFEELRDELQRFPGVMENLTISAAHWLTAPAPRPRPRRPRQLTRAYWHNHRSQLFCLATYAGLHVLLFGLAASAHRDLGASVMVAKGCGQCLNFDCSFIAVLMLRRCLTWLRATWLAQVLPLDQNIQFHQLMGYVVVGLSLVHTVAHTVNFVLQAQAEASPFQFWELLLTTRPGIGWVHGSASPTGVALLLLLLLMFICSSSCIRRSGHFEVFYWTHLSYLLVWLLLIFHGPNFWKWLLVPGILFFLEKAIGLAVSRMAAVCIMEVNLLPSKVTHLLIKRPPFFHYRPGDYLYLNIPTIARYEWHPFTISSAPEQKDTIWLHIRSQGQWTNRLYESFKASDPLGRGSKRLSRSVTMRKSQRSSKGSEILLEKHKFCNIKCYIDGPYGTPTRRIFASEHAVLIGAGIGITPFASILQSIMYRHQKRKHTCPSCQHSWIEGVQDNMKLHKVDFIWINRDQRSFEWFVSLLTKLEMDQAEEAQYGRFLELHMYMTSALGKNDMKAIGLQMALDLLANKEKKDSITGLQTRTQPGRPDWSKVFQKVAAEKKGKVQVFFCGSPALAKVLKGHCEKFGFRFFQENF

`COCCOC(=O)N1C(=O)[C@@]2(c3cc(C#CCNC(N)=O)ccc31)[C@H](c1ccc(OCCO)cc1)N1[C@H](c3ccccc3)[C@H](c3ccccc3)OC(=O)[C@H]1[C@@H]2C(=O)Nc1nc2ccccc2s1`: the z-score in [1] is 2.28 (inactive); in assay [3] it was 2.66 (inactive); in assay [4], 1.67 (inactive); in [5], 0.73 (inactive); in [6] it was 1.24 (inactive); in [7], 0.652. In addition, the z-score in assay [8] was 0.398 (inactive); in assay [9] it was -0.211 (inactive); in assay [10], 1.12. The same compound displayed a composite z-score in assay [2] of 0.0844.

`COc1ccc([Si](C)(C)[C@H]2[C@H](CC(=O)N3Cc4ccccc4C[C@H]3CO)O[C@@]3(C(=O)N(Cc4cccc(N5CCOC5=O)c4)c4ccccc43)[C@@H]2C)cc1`: the z-score is 0.666 (inactive) in assay [1]; 4.02 (inactive) in [3]; 1.09 (inactive) in [4]; 0.739 (inactive) in [5]; 0.771 (inactive) in [6]; 2.73 in assay [7]. Moreover, the z-score is -1.14 (inactive) in [8], 0.916 (inactive) in [9] and -1.09 in [10]. Further, the composite z-score in assay [2] is -0.012.

Take `COC(=O)[C@H]1[C@@H]2COc3ccccc3[C@H]2N[C@H]1C(=O)OC`: the z-score was 0.896 (inactive) in [1]; 0.262 (inactive) in [3]; -0.122 (inactive) in [4]; -0.406 (inactive) in assay [5]; -0.21 (inactive) in [6]; 0.12 in assay [7]. Further, the z-score is -2.88 (inactive) in [8], 0.28 (inactive) in assay [9] and -1.9 in assay [10]. The compound further had a composite z-score in [2] of -0.0046.

For `CCN1C(C)=C(C(=O)OC)[C@@H](c2ccccc2)N2C(=O)[C@](O)(C(=O)OC)[C@@H](c3ccccc3)C(C(C)=O)=C12`, the z-score in assay [1] was -0.461 (inactive); in assay [3], 2.31 (inactive); in [4], 0.414 (inactive); in assay [5] it was 0.291 (inactive); in [6], 0.0714 (inactive); in [7] it was 3.95. In addition, the z-score in assay [8] was -0.211 (inactive); in assay [9] it was -0.585 (inactive); in assay [10], 1.35. The composite z-score in assay [2] was -0.0111.

As for `O=C1c2ccccc2[C@@]2(Cc3ccccc3N(CC(F)(F)F)C2=O)[C@H](c2ccc(CO)cc2)N1C1CCCCC1`, the z-score in [1] is 0.969 (inactive); in assay [3] it was 0.856 (inactive); in assay [4] it was 0.81 (inactive); in [5], 0.0811 (inactive); in assay [6], 0.427 (inactive); in assay [7], 0.0443. Besides, the z-score is 0.161 (inactive) in assay [8], -0.501 (inactive) in assay [9] and 0.239 in [10]. The composite z-score in [2] worked out at 0.062.

In the case of `C=CCNC(=O)[C@H]1[C@@H]2C(=O)O[C@@H](c3ccccc3)[C@@H](c3ccccc3)N2[C@@H](c2ccccc2OCCO)[C@]12C(=O)N(C(=O)OCCOC)c1ccc(C#CCC(C(=O)OC)C(=O)OC)cc12`, the z-score is 2.88 (inactive) in [1]; 2.93 (inactive) in assay [3]; -0.183 (inactive) in assay [4]; 0.824 (inactive) in assay [5]; -2.13 (inactive) in [6]; 2.23 in assay [7]. The z-score in [8] was 0.819 (inactive); in assay [9], 0.0202 (inactive); in [10], 0.521. This compound displayed a composite z-score in assay [2] of 0.042.

Take `CN(C)CCCC[C@@H]1NC(=O)[C@@H]2C[C@H](C(=O)O)[C@H](c3ccc(O)cc3)N2C1=O`: the z-score was 2.66 (inactive) in assay [1]; 0.847 (inactive) in [3]; -1.57 (inactive) in [4]; -3.19 (inactive) in [5]; -1.98 (inactive) in assay [6]; 1.03 in assay [7]. The z-score was -2.71 (inactive) in assay [8], -3.88 (inactive) in [9] and -2.48 in assay [10]. In addition, the composite z-score in assay [2] is 0.616.

In the case of `CO[C@@H]1COC(=O)CC=C[C@@H](C)[C@H](OC)COC(=O)CC=C[C@H]1C`, the z-score in [1] was 0.356 (inactive); in assay [3] it was -0.611 (inactive); in assay [4] it was -0.163 (inactive); in assay [5], -0.335 (inactive); in assay [6], -0.0143 (inactive); in assay [7] it was 0.711. Besides, the z-score was -0.49 (inactive) in [8], 0.276 (inactive) in [9] and 0.586 in assay [10]. In addition, the composite z-score in assay [2] was -0.257.

Consider `NC(=O)NCC#Cc1ccc2c(c1)[C@]1(C(=O)N2)[C@H](C(=O)N2CCCCCCC2)[C@H]2C(=O)O[C@H](c3ccccc3)[C@H](c3ccccc3)N2[C@@H]1c1ccccc1OCCO`, for which the z-score in [1] is 1.43 (inactive); in assay [3], 0.833 (inactive); in assay [4], 0.483 (inactive); in [5], 1.8 (inactive); in [6], 0.148 (inactive); in [7], 0.421. For the same compound, the z-score is 2 (inactive) in assay [8], 1.36 (inactive) in assay [9] and 0.881 in assay [10]. The compound also showed a composite z-score in assay [2] of 2.79.

On to `CC(=O)NCCCC[C@@H]1NC(=O)[C@@H]2C[C@H](C(=O)NCCCCCCN(C)C)[C@H](c3ccc(O)cc3)N2C1=O`, for which the z-score in assay [1] was 1.03 (inactive); in assay [3], 1.19 (inactive); in assay [4], -1.12 (inactive); in assay [5], -2.63 (inactive); in assay [6], -2.32 (inactive); in [7] it was -0.0253. The z-score was -0.498 (inactive) in assay [8], -1.45 (inactive) in assay [9] and 0.253 in [10]. In assay [2], this compound returned a composite z-score of -0.0619.

In the case of `CCOC(=O)C[C@H]1[C@H](OC(=O)c2cc3ccccc3oc2=O)[C@@H](NC(=O)c2ccc3ccccc3c2)c2cc(OCCCO)ccc2N1C(=O)c1ccc2ccccc2n1`, the z-score in [1] is 2.1 (inactive); in [3], 11.1 (active); in [4], 1.42 (inactive); in assay [5], 0.865 (inactive); in [6] it was 0.868 (inactive); in assay [7] it was 0.63. The z-score in [8] is 0.985 (inactive); in assay [9], 0.873 (inactive); in [10], 2.17. Also, the composite z-score in assay [2] was 0.19.

Take `COc1cc([C@@H]2N[C@H](C(=O)O)Cc3c2[nH]c2ccccc32)cc(OC)c1OC`: the z-score in assay [1] is 0.441 (inactive); in assay [3], 0.604 (inactive); in assay [4], 0.321 (inactive); in [5] it was 0.665 (inactive); in assay [6], 0.198 (inactive); in assay [7], 0.172. For the same compound, the z-score is 2.14 (inactive) in [8], -0.0815 (inactive) in assay [9] and -1.1 in assay [10]. The compound further displayed a composite z-score in [2] of -0.324.
